An excerpt weighted towards active compounds, which were near 3% of everything screened.
ABHD5-PLIN5 inh – blocks binding of human ABHD5 to perilipin-5 | actives 0.78% (n = 360,000) | inhibition, % at 4 µM | Split G. princeps luciferase complementation, luminescence, 4 h | Q00G26+Q8WTS1;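 active means inhibition above the mean inhibition across every tested compound plus 3 SD, cut at about 22% in these data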
PAX8 inh HTS – PAX8 transcriptional activity inhibition; inhibition, % at 12.6 µM; actives 1.2% (n = 360,000); RMG-I TPO-luciferase reporter, SteadyGlo, 24 h;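 active means mean replicate inhibition at least 60% with every replicate also reaching 60%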;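 further: luciferase light reporting Pax8 driven TPO promoter activity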
Shn3 3UTR inh – reduces Shn3 3'UTR luciferase signal in osteoblasts. Clone20 osteoblast Shn3 3'UTR firefly luciferase, 24 h. inhibition, % at 12.5 µM. actives 0.52% (n = 360,000). AID 588674;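 active means mean inhibition of at least 75% with every replicate also reaching 75%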
Peg3 promoter – Peg3 promoter activity inhibition; actives 1.7% (n = 360,000); inhibition, % at 20 µM; HeLa PEG-Prom luciferase reporter, luminescence, overnight; AID 588405;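 active means inhibition of at least 50% at 20 µM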
MITF TRPM1 inh – inhibitors of MITF-driven TRPM1 promoter in melanoma cells; SK-MEL-5 TRPM1 promoter luciferase, 24 h; inhibition, % at 12.5 µM; actives 0.83% (n = 330,000);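 active means mean inhibition across replicates of 60% or more, whatever share of single replicates reaches that level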
EWS-Fli block – inhibitors of EWS/Fli oncoprotein transcriptional activity; A673 NR0B1-luciferase reporter, viability-normalised; inhibition, % at 12.6 µM; actives 0.67% (n = 350,000); AID 651661;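 active means mean inhibition of at least 50% after viability correction, with every replicate also passing that limit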;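 further: firefly luciferase signal divided by Alamar Blue viability fluorescence both relative to DMSO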
A number is an active result; – = inactive; ? = inconclusive; · = no result shown.

SMILES	ABHD5-PLIN5 inh	PAX8 inh HTS	Shn3 3UTR inh	Peg3 promoter	MITF TRPM1 inh	EWS-Fli block
COc1ccc(NC(=O)N2C[C@@H]3N[C@H](C2)C3c2ccc(-c3cccc(F)c3)cc2)cc1 (stereo not given in full)	·	–	·	·	·	–
CNC[C@@H]1Oc2ccc(NC(=O)NC(C)C)cc2CC(=O)N([C@@H](C)CO)C[C@@H]1C	·	92	·	·	·	–
C=CCn1c(SCc2cc(C(C)=O)ccc2OCC)nc2ccccc2c1=O	–	–	–	–	–	53.9
C[C@@H]1CN([C@H](C)CO)C(=O)Cc2cc(NC(=O)CCC(F)(F)F)ccc2O[C@H]1CN(C)S(=O)(=O)c1ccc(Cl)cc1	·	–	·	·	·	–
CC(C)(C)c1ccc(-c2noc(CNC(=O)c3ccco3)n2)cc1	–	–	–	–	–	–
CC[C@H](C)[C@@H]1OC(=O)[C@@H](C)[C@@H](CC)NC(=O)[C@H](C)N(C)C(=O)C(C)(C)C(=O)C(C)NC(=O)[C@H](Cc2ccccc2)N(C)C(=O)[C@H](C(C)C)N(C)C(=O)CNC(=O)[C@H](CC(C)C)N(C)C(=O)CNC1=O (stereo not given in full)	–	·	–	87.2	·	·
COc1ccc(-c2cc(=O)c3ccc(O)cc3o2)cc1	–	·	–	–	–	–
O=C1/C(=C/c2cccs2)COc2ccccc21	–	–	–	–	–	–
O=c1c(Br)c(Br)cnn1-c1ccccc1	–	106.9	97.6	108.5	92.3	?
C[C@H](CO)N1C[C@H](C)[C@H](CN(C)C(=O)Cc2ccccn2)Oc2cc(C#Cc3ccccc3)ccc2S1(=O)=O	·	·	·	·	·	–
CCCNC(=O)N[C@H]1CC[C@@H](CC(=O)N2CCN(C)CC2)O[C@@H]1CO	·	–	·	·	·	–
C/C=C/c1ccc([C@H]2[C@H]3CN(S(=O)(=O)c4ccccc4)CC(=O)N3[C@H]2CO)cc1	·	·	·	·	·	–
O=C(C[C@H]1C[C@@H]2c3cc(NC(=O)Nc4ccccc4F)ccc3O[C@@H]2[C@H](CO)O1)NC1CCCCC1	·	–	·	·	·	–
C[C@@H]1CCCCO[C@H](CN(C)Cc2ccc(C(=O)O)cc2)[C@H](C)CN([C@H](C)CO)C(=O)c2cc(N(C)C)ccc2O1	·	–	·	·	·	–
Cn1c(N)c(C(=O)COC(=O)c2cc(S(=O)(=O)N3CCOCC3)ccc2F)c(=O)n(C)c1=O	–	–	–	89	82	67
O=C1c2ccccc2C(=O)c2c(Nc3ccc(CCO)cc3)ccc(O)c21	–	–	–	–	–	–
C[C@H]1CN([C@@H](C)CO)C(=O)c2cc(NS(=O)(=O)c3cn(C)cn3)ccc2O[C@H]1CN(C)S(=O)(=O)c1cccs1	·	·	·	·	·	–
C[C@H](CO)N1C[C@H](C)[C@H](CN(C)C(=O)Nc2ccc(F)cc2)OCCCC[C@H](C)Oc2ccc(NS(=O)(=O)c3ccc(Cl)cc3)cc2C1=O	·	61	·	·	·	–
Cc1noc(C)c1NC(=O)Nc1ccc2c(c1)C(=O)N([C@@H](C)CO)C[C@@H](C)[C@@H](CN(C)Cc1ccc(C(F)(F)F)cc1)OCCCC[C@H](C)O2	·	–	·	·	·	–
COc1ccc(N(C)C(=O)c2ccc3snnc3c2)cc1	–	·	86.8	–	·	–
C[C@@H]1CCCCO[C@@H](CN(C)CC2CCCCC2)[C@@H](C)CN([C@@H](C)CO)C(=O)c2cc(NC(=O)Nc3ccc(C(F)(F)F)cc3)ccc2O1	·	100.4	·	·	·	65.3
COc1ccc(C)cc1NS(=O)(=O)c1ccc(-c2cnc(C3CC3)o2)cc1	–	98.9	89.6	–	68.4	–
N#C[C@@H]1[C@H](c2ccc(C#Cc3ccccc3F)cc2)[C@H](CO)N1C(=O)C1CCCC1	·	–	·	·	·	–
CC(C)NC(=O)N(C)C[C@H]1Oc2ncc(C#CCc3ccccc3)cc2C(=O)N([C@@H](C)CO)C[C@H]1C	·	·	·	·	·	–
C[C@@H]1CN([C@@H](C)CO)C(=O)CCCn2cc(nn2)CO[C@H]1CN(C)Cc1ccc(-c2ccccc2)cc1	·	·	·	·	·	–
SMILES	ABHD5-PLIN5 inh	PAX8 inh HTS	Shn3 3UTR inh	Peg3 promoter	MITF TRPM1 inh	EWS-Fli block
C[C@H](NC(=O)C[C@@H]1C[C@@H]2c3cc(NC(=O)Nc4ccc(C(F)(F)F)cc4)ccc3O[C@@H]2[C@@H](CO)O1)c1ccccc1	·	107	·	·	·	–
Cc1ccccc1S(=O)(=O)N1CC(=O)N2[C@H](CO)[C@H](c3ccc(C#CCC(C)C)cc3)[C@H]2C1	·	66.0	·	·	·	–
CSc1cccc(NC(=S)N(CCCN2CCCC2)Cc2cccn2Cc2ccc(Cl)cc2)c1	–	–	–	108	?	–
CCOC(=O)c1cc2sccc2n1CC(=O)O	–	·	–	–	–	–
Cc1nn(-c2ccccc2)c(C)c1/C=N/NC(=O)CSc1nc2ccccc2c(=O)n1-c1ccc(Br)cc1	–	–	–	58	–	·
CN(C)CC(=O)N1CCCCN2[C@@H](CO)[C@@H](c3ccc(/C=C/c4ccccc4)cc3)[C@@H]2C1	·	72.1	·	·	·	–
